# Experimental data published in PubChem BioAssay AID686978 (National Center for Advancing Translational Sciences (NCATS), 2013).
# The campaign covered roughly 420,000 compounds. About 64,000 (15%) were called active. Inconclusive results (about 27%) are left out. The list is a sample of the results. A number with no mark means an inactive call. Calls follow the shape of the dose curve; as a rule, active = well fitted inhibition curve with a large enough effect; inconclusive = small, poorly fitted or top-dose-only effect; inactive = flat fitted curve, though single readings scatter.
# Assay: qHTS for Inhibitors of human tyrosyl-DNA phosphodiesterase 1 (TDP1): qHTS in cells in absence of CPT; also: nearly all actives have a fitted effect of over 55% in size
# Conditions: DT40 Tdp1-/- hTDP1 cells, no CPT, ATP luminescence, 48 h; activity change, negative = growth inhibition: at 46.2 µM (top of the series)
# How it was run: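 Growth kinetics read by CellTiter-Glo luminescence after ≥48 hr at 37 °C. Cells: DT40 Tdp1-/- stably carrying human TDP1, 400 per well, compound exposure in the absence of CPT (DMSO vehicle).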
# % is scaled to controls: 0 for no effect and ±100 for the full control effect; potency is read from the fitted curve at half-maximal effect.
Structure (SMILES),Potency,"activity change, negative = growth inhibition"
COc1ccccc1CSc1nc2ccccc2[nH]1,,-18.3%
Cc1ccc(CSc2nc(-c3ccccc3)c(C#N)c(=O)[nH]2)cc1,,6.61%
COc1ccc(OC)c(C(c2nnnn2C(C)(C)C)N2CCc3ccccc3C2)c1 (centres undefined),13 µM (active),
O=C(Nc1ccc(-n2ccnc2P(=O)(O)c2ccccc2)cc1)c1ccccc1Br,,-25.4%
COc1ccc(-c2nc3c(s2)CCc2onc(-c4ccc(OC)cc4)c2-3)cc1,16.4 µM (active),
Cc1ccc(CN(C(=O)c2ccccc2[N+](=O)[O-])c2ccccn2)cc1,11.6 µM (active),
CC1=NN(C(=O)c2ccccc2Br)C(O)(c2cccnc2)C1 (centres undefined),,-6.62%
COc1ccc(C(=NN)c2ccc(OC)cc2)cc1,,-24.3%
CCOC(=O)C1(Cc2cccc(OC)c2)CCCN(S(=O)(=O)c2cccnc2)C1 (centres undefined),,-9.7%
O=C(COC(=O)Cc1ccccc1F)NCCc1ccccc1,,4.69%
COc1ccc(C)cc1N(CC(=O)NC(C)c1ccccc1)S(C)(=O)=O (centres undefined),,1.25%
O=C(/C=C/c1ccccc1[N+](=O)[O-])OCC(=O)N1CCCC1,,18.5%
COc1cccc(CNc2nccn(-c3ccc(OC)c(OC)c3)c2=O)c1,,-13.9%
CC1(C)C(=O)Nc2ccccc2N1C(=O)COC(=O)Cn1cnc2ccccc2c1=O,,-10.5%
O/N=C(\C[n+]1ccccc1)c1ccc(Br)cc1,,9.42%
COc1ccc(C(CNC(=O)COc2ccc([N+](=O)[O-])cc2)N2CCCCC2)cc1 (centres undefined),,-1.85%
Cc1ccc(CNC(=O)CC2Sc3ccccc3NC2=O)cc1 (centres undefined),,-2.06%
COc1ccc(OC)c(-c2noc(N3CCN(c4cc(Cl)ccc4C)CC3)n2)c1,25.9 µM (active),
O=C(Nc1ccc(F)cc1)C(CCc1ccccc1)N1CCN(CC(=O)N2CCCC2)CC1 (centres undefined),,-24.4%
Oc1ccc(/C=N/NC2=NCCCCC2)c(O)c1,,4.82%
CCCNC(=O)C1CC(=O)N(c2ccc(OCc3ccccc3)cc2)C1 (centres undefined),,-22.4%
COc1ccc(C)cc1S(=O)(=O)NC1CCCCC1,,-6.83%
CCN(CC)S(=O)(=O)c1ccc(NC(=O)c2cnc(C)cn2)cc1,,3.23%

Structure (SMILES),Potency,"activity change, negative = growth inhibition"
Cc1cccc(NC(=O)CSc2nc3c(c(=O)[nH]2)CCCC3)c1C,,-8.26%
Cc1cc(OC(C)C(=O)Nc2ccc(S(=O)(=O)Nc3onc(C)c3C)cc2)cc(C)c1Cl (centres undefined),,5.09%
CCN(CC)CCNS(=O)(=O)c1ccc(/C=C/C(=O)O)cc1,,-7.55%
O=C(COC(=O)c1n[nH]c2ccccc12)Nc1ccccc1Br,,-17.5%
Cc1ccc2nc(N3C(=O)C(O)=C(C(=O)c4ccco4)C3c3cccc(O)c3)sc2c1 (centres undefined),,7.55%
CCN(CCCNC(=O)c1c(C)oc2ncn(CC(C)C)c(=O)c12)Cc1ccccc1,,-17.9%
Cc1ccc(C)c2sc(NC(=O)c3ccc(S(=O)(=O)N4CCCC4)cc3)nc12,29.1 µM (active),
CC(C)Cc1cc(C(=O)Nc2cc(Br)ccc2O)no1,14.6 µM (active),
Cc1n[nH]c(=O)c2c(NC(=O)COC(=O)c3ncc(Cl)c(Cl)c3Cl)oc(C)c12,,6.05%
COc1ccc(S(=O)(=O)N2CCC(C(=O)NCc3ccco3)CC2)cc1C,,-21.2%
Cc1ccc(NC(=O)CN2CCc3ccccc3C2)cc1C,,0.0925%
COc1ccc(S(=O)(=O)N2CCSCC2)cc1,,10.9%
CN(NC(=O)c1ccccc1)c1nc2ccccc2nc1C(F)(F)F,7.31 µM (active),
Cc1cc(Br)cn2c(Cc3ccccc3C(F)(F)F)c(-c3ccc(Cl)cc3)nc12,,-22.3%
Cc1nc(C)c(C(=O)N(c2ccc(C)c(C)c2)C(C(=O)NCc2ccco2)c2ccccc2)s1 (centres undefined),,-13%
O=C(OCC(=O)N1CCOCC1)c1ccc2ccccc2c1,,-8.74%
COC(=O)Cc1[nH]n(-c2nc3ccccc3s2)c(=O)c1C(C)=Nc1ccc(OC)cc1,3.26 µM (active),
CCCc1nc(SCC(=O)Nc2ccccc2OC)c2c(=O)n(C)c(=O)n(C)c2n1,23.1 µM (active),
COc1ccccc1N(C)C(=O)c1cc(S(=O)(=O)N2CCc3ccccc32)cn1C,25.9 µM (active),
C/C(=C(\C#N)C(=O)NCCCN1CCOCC1)N(C)C,,-3.07%
O=C(NCCc1ccc(F)cc1)c1n[nH]c2ccccc12,,-12.6%
Cc1cc(OCc2ccc(C(=O)Nc3ccc(C(=O)O)cc3)o2)ccc1Cl,,-17.3%
O=C(Nn1cnnc1)c1cc(Cl)ccc1Cl,,-10.9%

Structure (SMILES),Potency,"activity change, negative = growth inhibition"
COc1ccc(C2=NN(C(=O)c3ccccc3C(=O)O)C(c3ccccc3O)C2)cc1 (centres undefined),,-19.5%
Cc1nn(C)c(Oc2ccc(Cl)cc2)c1C=O,,-24.7%
CCOC(=O)c1c(C)oc2nc(C)nc(N3CCN(c4ccc(OC)cc4)CC3)c12,8.2 µM (active),
CC/C(=N\NC(=O)c1c(C)nc2ccccn12)c1ccc(Cl)cc1,,-28.9%
O=C1c2cccc3cccc(c23)N1CN1CCN(c2ccccn2)CC1,,4.31%
Cc1cc(/C=C2/NC(=O)NC2=O)c(C)n1-c1cccnc1,,-0.13%
CC(C)CNC(=O)COC(=O)/C=C/c1ccco1,,-4.26%
CCN(CC)C(=O)C(C)N1c2cccc3cccc(c23)S1(=O)=O (centres undefined),16.4 µM (active),
COc1ccc(CNCCCNCc2ccc(OC)c(OC)c2)cc1OC,,-14.4%
Cn1cccc1/C=C1\SC(=O)N(CC(=O)Nc2ccc(F)cc2)C1=O,,-29.1%
Cc1ccc2nc(SCC(=O)N3CCN(c4ccccc4)CC3)nc(=O)n2c1,,-22.6%
CCOC(=O)c1ccc(N2C(=O)CC(Sc3nc(O)c(CC)c(=O)[nH]3)C2=O)cc1 (centres undefined),,3.43%
O=C(O)c1ccc(Nc2nc(-c3ccccc3)c3cc(Br)ccc3n2)cc1,,-23.2%
CCN(CC)S(=O)(=O)c1cc(C(=O)Nc2ccccn2)ccc1C,,-24.1%
CC1C/C(=N/NC(=O)c2cccs2)CC(C)(C)C1 (centres undefined),,2.47%
CCOc1ccc(CCN2C(=O)c3cccnc3C2=O)cc1OCC,,-19.1%
Cn1cc(CN2CCC(C(O)CCc3ccccc3)CC2)c(-c2ccccc2F)n1 (centres undefined),,-15.1%
Nc1ccccc1C(=O)NC1CCCCNC1=O (centres undefined),,-4.17%
CCN1/C(=C/c2ccc3ccc(C)cc3[n+]2CC)Sc2ccccc21,2.06 µM (active),
CCc1ccccc1NC(=O)CSc1nnc(CCNC(=O)OC(C)(C)C)o1,,-14.5%
Cc1ccc2c(NC(=O)C3CC3)cccc2n1,,6.95%
Cc1ccc2c(=O)c(C(=O)c3ccc(F)cc3)cn(CC(=O)NC3CCCCC3)c2n1,,-11.5%
Cc1nn(Cc2ccccc2)c2c1C(c1ccccc1)C(C#N)=C(N)O2 (centres undefined),25.9 µM (active),
